Structures can show the parent of a compound that is named as a salt.
tested on: HEPG2; assay: Euclidean distance of Cell Painting phenotypic profile (signed KS, 77 features) to DMSO centroid (dimensionless distance); 5 or 10 uM (library dependent); higher = stronger phenotypic change vs DMSO (phenoactivity); details: 48 h
In short: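 Five cancer lines and a healthy fibroblast line received library compounds at 10 or 5 uM (library-dependent, 0.1% DMSO final) for 48 h. Stained cells were imaged confocally at 20X (9 fields/well). Harmony extracted 77 features, each scored as a signed Kolmogorov-Smirnov statistic against same-plate vehicle wells. Profiles were plate-position corrected, correlation-weighted and replicate-averaged at the top dose. Phenoactivity is the Euclidean distance from each profile to the median vehicle profile.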

Row | Structure (SMILES) | Euclidean distance
1 | CN(C)c1ccc(O)c2c1C[C@H]1C[C@H]3[C@H](N(C)C)C(O)=C(C(N)=O)C(=O)[C@@]3(O)C(O)=C1C2=O [Minocycline HCl] | 0.637
2 | Clc1ccc(CCCOCCCN2CCCCC2)cc1 [Pitolisant hydrochloride] | 0.955
3 | Clc1ccc(C(c2ccccc2Cl)C(Cl)Cl)cc1 (stereo not given) [Mitotane] | 1.84
4 | CCOCC(O)COc1ccc(NC(=O)CC[S+](C)C)cc1 (stereo not given) [Suplatast Tosylate] | 0.648
5 | Cc1onc(-c2ccccc2)c1C(=O)N[C@@H]1C(=O)N2[C@@H]1SC(C)(C)[C@@H]2C(=O)O [Oxacillin sodium monohydrate] | 0.665
6 | NCC(=O)CCC(=O)O [5-Aminolevulinic acid HCl] | 1.61
7 | NS(=O)(=O)c1cc2c(cc1Cl)NC(C1CC3C=CC1C3)NS2(=O)=O (stereo not given) [Cyclothiazide] | 0.641
8 | CC(C)N1CCN(Cc2cnc(-c3cc(-c4cccc5[nH]ccc45)cc4[nH]ncc34)o2)CC1 | 3.14
9 | CC1(C)O[C@H]2CC(=O)OC[C@]23[C@H]2CC[C@@]4(C)[C@H](c5ccoc5)OC(=O)[C@H]5O[C@]54[C@]2(C)C(=O)C[C@@H]13 [Limonin] | 1.05
10 | COc1ccc(C2CC(=O)c3c(O)cc(OC4OC(COC5OC(C)C(O)C(O)C5O)C(O)C(O)C4O)cc3O2)cc1OC (stereo not given) [Methyl-Hesperidin] | 0.966
11 | CC1(C)S[C@@H]2[C@H](NC(=O)Cc3ccccc3)C(=O)N2[C@H]1C(=O)O.CCN(CC)CCOC(=O)c1ccc(N)cc1 [Penicillin G Procaine] | 0.466
12 | CN1CCCN=C1/C=C/c1cccs1 [Pyrantel Pamoate] | 0.805
13 | O=C(Nc1ccc(-c2ccnc(Nc3ccc(N4CCOCC4)cc3)n2)cc1)C1CCCN1 (stereo not given) | 1.48
14 | NC(=O)[C@@H]1CC[C@@H]2CN1C(=O)N2OS(=O)(=O)O [Avibactam sodium] | 0.607
15 | CC(C)(C(=O)c1cccnc1)c1cccnc1 [Metyrapone] | 0.932
16 | O=C(OC[C@H]1O[C@@H](OC(=O)c2cc(O)c(O)c(OC(=O)c3cc(O)c(O)c(O)c3)c2)[C@H](OC(=O)c2cc(O)c(O)c(OC(=O)c3cc(O)c(O)c(O)c3)c2)[C@@H](OC(=O)c2cc(O)c(O)c(OC(=O)c3cc(O)c(O)c(O)c3)c2)[C@@H]1OC(=O)c1cc(O)c(O)c(OC(=O)c2cc(O)c(O)c(O)c2)c1)c1cc(O)c(O)c(OC(=O)c2cc(O)c(O)c(O)c2)c1 [Tannic acid] | 1.43
17 | CN(C)CCOc1ccc(/C(=C(/CCCl)c2ccccc2)c2ccccc2)cc1 [Toremifene Citrate] | 2.79
18 | O=C(O[C@H]1CN2CCC1CC2)N1CCc2ccccc2[C@@H]1c1ccccc1 [Solifenacin succinate] | 2.17
19 | CCN(c1cc(-c2ccc(CN3CCOCC3)cc2)cc(C(=O)NCc2c(C)cc(C)[nH]c2=O)c1C)C1CCOCC1 [Tazemetostat (EPZ-6438)] | 0.489
20 | CC(C)(Oc1ccc(C(=O)c2ccc(Cl)cc2)cc1)C(=O)O [Choline Fenofibrate] | 0.32

Row | Structure (SMILES) | Euclidean distance
21 | CC(C)(O)CC(=O)NCCn1ccc2ncnc(Nc3ccc(Oc4cccc(C(F)(F)F)c4)c(Cl)c3)c21 | 1
22 | O=C(c1cccc(Cl)c1F)N1CCN(Cc2cccc(Nc3nccs3)n2)CC1 | 2.74
23 | C[N+](C)(C)CCOC(N)=O [Carbachol] | 0.696
24 | CC(C)OC(=O)CCC/C=C\C[C@@H]1[C@@H](/C=C/[C@@H](O)COc2cccc(C(F)(F)F)c2)[C@H](O)C[C@@H]1O [Travoprost] | 1.07
25 | CCOc1cc(N)c(Cl)cc1C(=O)NCC1CN(Cc2ccc(F)cc2)CCO1 (stereo not given) [Mosapride] | 0.651
26 | CC1(C)C2CCC1(C)C(O)C2 (stereo not given) [Borneol] | 0.614
27 | Nc1nc(F)nc2c1ncn2[C@@H]1O[C@H](CO)[C@@H](O)[C@@H]1O [Fludarabine] | 1.21
28 | NNc1nncc2ccccc12 [Hydralazine HCl] | 0.411
29 | CC(C)Cc1ccc(C(C)C(=O)OCc2ccccn2)cc1 (stereo not given) [Ibuprofen piconol] | 0.518
30 | CC(C)(Sc1cc(C(C)(C)C)c(O)c(C(C)(C)C)c1)Sc1cc(C(C)(C)C)c(O)c(C(C)(C)C)c1 [Probucol] | 1.07
31 | CC(C)c1cc(C(=O)N2Cc3ccc(CN4CCN(C)CC4)cc3C2)c(O)cc1O | 2.99
32 | CN1[C@@H](CC(=O)c2ccccc2)CCC[C@H]1C[C@H](O)c1ccccc1 [Lobeline hydrochloride] | 0.499
33 | COc1cc2c(cc1OC)[C@H]1C[C@@H](OC(=O)[C@@H](N)C(C)C)[C@H](CC(C)C)CN1CC2 [Valbenazine tosylate] | 0.752
34 | Cc1c(C(=O)N2CCOc3ccc(-c4ccc(N)nc4)cc3C2)ccc(S(C)(=O)=O)c1F | 2.59
35 | C[C@@H](c1ncncc1F)[C@](O)(Cn1cncn1)c1ccc(F)cc1F [Voriconazole] | 0.988
36 | CN(C)CC/C=C1/c2ccccc2COc2ccc(CC(=O)O)cc21 [Olopatadine HCl] | 0.686
37 | NCC(=O)Nc1ccc(-n2nc(C(F)(F)F)cc2-c2ccc3c(ccc4ccccc43)c2)cc1 | 1.34
38 | COc1cc2c(Oc3ccc(NC(=O)C4(C(=O)Nc5ccc(F)cc5)CC4)cc3F)ccnc2cc1OCCCN1CCOCC1 | 0.94
39 | Cc1cn([C@H]2C[C@H](N=[N+]=[N-])[C@@H](CO)O2)c(=O)[nH]c1=O [Zidovudine] | 1.54
40 | COc1cc2nc(N3CCN(C(=O)c4ccco4)CC3)nc(N)c2cc1OC [Prazosin HCl] | 0.382
